# From PubChem BioAssay AID697 (Columbia University Molecular Screening Center, 2007)
# Out of some 96,000 compounds screened, about 100 (0.1%) were called active. The sample holds actives, similar compounds and a random draw of the others, so the mix is not that of the screen. A number with no mark means an inactive call.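 Rule for the calls: active = activation at 2 µM above a set limit, the mean plus 5 SD (cut at about 37% in these data); inactive = the rest.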
# Target: Tyrosine-protein phosphatase non-receptor type 22 (Homo sapiens) (UniProt Q9Y2R2)
# Sequence (Q9Y2R2 whole entry, looked up): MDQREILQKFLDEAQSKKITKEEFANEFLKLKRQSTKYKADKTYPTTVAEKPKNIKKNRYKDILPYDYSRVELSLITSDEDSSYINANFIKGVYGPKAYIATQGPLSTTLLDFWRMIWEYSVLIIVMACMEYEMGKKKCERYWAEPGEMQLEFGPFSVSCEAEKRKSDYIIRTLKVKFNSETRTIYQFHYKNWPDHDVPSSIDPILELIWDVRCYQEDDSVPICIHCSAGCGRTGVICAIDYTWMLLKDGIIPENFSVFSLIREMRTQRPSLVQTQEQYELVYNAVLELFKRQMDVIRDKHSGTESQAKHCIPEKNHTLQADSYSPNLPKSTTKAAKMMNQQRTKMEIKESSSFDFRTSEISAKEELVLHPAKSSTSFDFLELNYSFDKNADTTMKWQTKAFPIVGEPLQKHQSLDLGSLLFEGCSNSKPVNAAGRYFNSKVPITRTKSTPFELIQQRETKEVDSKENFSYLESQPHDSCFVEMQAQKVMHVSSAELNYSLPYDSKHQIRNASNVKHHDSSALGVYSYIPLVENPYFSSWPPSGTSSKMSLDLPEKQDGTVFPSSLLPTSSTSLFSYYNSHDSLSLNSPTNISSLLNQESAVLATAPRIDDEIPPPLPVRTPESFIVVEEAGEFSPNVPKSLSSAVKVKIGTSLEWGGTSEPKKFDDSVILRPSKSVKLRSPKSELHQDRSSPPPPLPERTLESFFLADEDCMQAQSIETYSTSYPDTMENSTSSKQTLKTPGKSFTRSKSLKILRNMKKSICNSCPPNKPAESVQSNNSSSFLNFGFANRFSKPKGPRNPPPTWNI
# Assay: enhancers of human PTPN22 catalytic activity – biochemical, DiFMUP fluorescence, 2 µM, primary screen (AID 697)
# Details: recombinant LYP, at 2 µM, stronger effect = higher value, 0 = plate median, 100 = signal doubled
row,Compound,activation
1,O=C(Nc1ccc2nc3n(c(=O)c2c1)CCCCC3)c1ccccc1Cl,-2.7%
2,Cc1ccc(C(=O)N/C(=C/C=C/c2ccccc2)C(=O)NCc2ccco2)cc1,-2.3%
3,CC(C)CC(=O)N1CCC(O)(CS(=O)(=O)Cc2ccccc2)CC1,-3.4%
4,O=C(Cn1c(-c2cscn2)nc2ccccc21)Nc1ccc(Cl)cc1,3%
5,CC(Oc1ccc(-c2ccccc2)c(F)c1)c1ccn(S(=O)(=O)c2cccc3ccccc23)n1 (centres undefined),-6.9%
6,Cc1sc(NC(=O)C2C3CCC(O3)C2C(=O)O)c(C(=O)OC(C)C)c1-c1ccc(Cl)cc1 (centres undefined),-4.2%
7,Cc1ccc(C2=CSC3=NS(=O)(=O)CCN23)cc1C,-4.4%
8,CN(C)C(CNC(=O)CCCOc1ccccc1)c1ccco1 (centres undefined),-1%
9,O=C(O)C1CC=CCC1C(=O)Nc1ccccc1C(=O)N1CCN(c2ccccc2)CC1 (centres undefined),-3.2%
10,COc1ccc(OC(C)C(=O)Nc2cccnc2)cc1 (centres undefined),6.9%
11,N#Cc1ccc(Oc2cc(C(F)(F)F)nc(-c3ccccn3)n2)cc1,-2.8%
12,COc1ccc(NC(=O)CC2COc3ccccc3O2)c(OC)c1 (centres undefined),0.8%
13,CCCCCOC(=O)c1ccc(N2C(=O)C3C4C=CC(C4)C3C2=O)cc1 (centres undefined),12.4%
14,COCCn1c(=S)[nH]c2cc(C(=O)NCCc3ccc(OC)c(OC)c3)ccc2c1=O,-10.7%
15,COc1ccc(N(CC(=O)N/N=C/c2cccc3c2OCCO3)S(=O)(=O)c2ccc(NC(C)=O)cc2)cc1,7.5%
16,O=C(Oc1ccccc1C(=S)N1CCCCC1)c1cc([N+](=O)[O-])cc([N+](=O)[O-])c1,-4.4%
17,Cc1cc(C)c2c(-n3cccc3)c(C(=O)NNS(=O)(=O)c3ccc(F)cc3)sc2n1,-0.7%
18,FC(F)(F)c1cnc(Oc2ccccc2-c2nnc(-c3ccc(Cl)cc3)o2)c(Cl)c1,4.7%
19,N#CCSc1nc2ccc(N3CCOCC3)cc2c(=O)n1CCc1ccccc1,3.3%
20,COc1ccc(C(=O)Cc2cnn(-c3ccccc3)c2)c(O)c1,-3%
21,c1ccc(-c2nccc(-c3ccc(-n4cnc5ccccc54)cc3)n2)nc1,-36.4%
22,CCOC(=O)N1CCC(N(CCOC)C(=O)Nc2ccc(C)c(C)c2)CC1,-11.9%
23,Cc1onc(-c2ccccc2Cl)c1C(=O)OCC(=O)c1ccccc1,13.5%
24,CCC(C)NC(=O)c1cc(Cl)ccc1OC (centres undefined),7%

row,Compound,activation
1,O=C(CCN1CCc2ccccc2C(O)(c2ccccc2)C1)c1ccc2c(c1)OCCO2 (centres undefined),-5.7%
2,Cc1cc(C)n2nc(C(=O)NC(C)(C)C)nc2n1,3.4%
3,C=CCn1c(SCCOc2ccc(OC)cc2)nnc1C(NC(=O)c1ccc(OC)cc1)C(C)C (centres undefined),-4.5%
4,CC(C)(C)NC(=O)Cn1c(SCC(=O)Nc2nccs2)nc2ccccc21,8%
5,CCCCNS(=O)(=O)c1ccc(S(=O)(=O)n2cnc3ccccc32)cc1,-10.5%
6,CCOC(=O)N1CCN(Cc2nc(N)nc(Nc3ccc(C)cc3)n2)CC1,7.7%
7,COC(=O)[C@@H](NC(=O)Nc1cc(Cl)ccc1C)C(C)C,8.5%
8,O=C(Cc1ccc2c(c1)CCCC2)Nc1ccccc1Cl,5.5%
9,C=CCNC(=O)c1cc2nc(C3CC3)cc(C(F)F)n2n1,-5.5%
10,CCOC(=O)c1cnc(SCc2nc(N)nc(Nc3ccc(OC)cc3)n2)nc1N,0.5%
11,COC(=O)C1(O)CC(C(C)C)=NN1C(=O)c1ccc(Cl)cc1 (centres undefined),-5.9%
12,COc1ccc2c(c1)cc1n2CCN=C1NN,0.1%
13,CC(C)C(=O)NC(NC(=S)NC1CCS(=O)(=O)C1)C(Cl)(Cl)Cl (centres undefined),-11.6%
14,N#Cc1ccccc1CN1C(=O)S/C(=C/c2cccn2-c2cccc(C(=O)O)c2)C1=O,-30.2%
15,CC(C)c1cc(C(=O)O)n[nH]1,1.7%
16,Cc1ccc(S(=O)(=O)/N=C(\CN2CCOCC2)N2CCOCC2)cc1,-1.4%
17,COCc1cc(C)nc2sc3c(=O)n(-c4cccc5ccccc45)nnc3c12,-7.5%
18,CCN(CC)CCNC(=O)CCCCCn1c(=O)[nH]c2cc(C(=O)OC)ccc2c1=O,6.8%
19,Cc1ccc(S(=O)(=O)NC(=O)COc2ccccc2C)cc1,-2.9%
20,N#CCCn1cnc2ccccc21,2%
21,COc1ccccc1C(=O)Nc1ccc(NC(=O)c2ccco2)c(C)c1,7.2%
22,COC(=O)c1cccc(N(C(=O)c2ccco2)C(C(=O)NC2CCCC2)c2ccco2)c1 (centres undefined),6.5%
23,Cc1ccc(C(=O)Nc2ccccc2C(=O)NC2CCCCC2)cc1S(=O)(=O)N1CCOCC1,-0.7%
24,CC1(C)CC(=O)C=C(N2CCCC2)C1,-1.1%

row,Compound,activation
1,CC1(C)CCc2nc(SCc3ccccc3)c(C#N)cc2C1,7.1%
2,COC(=O)c1ccccc1Sc1c(/C=N/OCc2ccc(Cl)cc2)c(C(F)(F)F)nn1C,-3.5%
3,COc1cccc(C(=O)Nc2ccc(NC(=O)c3ccco3)cn2)c1,6.7%
4,CC(C)C(=O)Nc1cccc(NC(=S)NC(=O)C(c2ccccc2)c2ccccc2)c1,-14%
5,O=C(NC1CCCCC1)c1ccc(CNc2c(N3CCOCC3)c(=O)c2=O)cc1,10.2%
6,COc1cc(/C=C2/C(=O)ON=C2C)ccc1OCc1ccccc1F,6.2%
7,O=C(CCCn1c(SCC(=O)c2ccccc2)nc2ccccc2c1=O)NCC1CCCO1 (centres undefined),-4.2%
8,N#Cc1ccsc1NC(=O)CN1CCCCC1,5.2%
9,CCn1c(-c2ccoc2C)n[nH]c1=S,7.5%
10,FC(F)(F)c1nc2ccccc2nc1N/N=C/c1ccc(Cl)cc1,5.5%
11,Cc1ccn(C(CC(=O)c2ccc(Br)cc2)C(=O)O)n1 (centres undefined),-7.9%
12,CCN(CC)C(=O)CC1(c2ccccc2OC)CCOC(C(C)C)C1 (centres undefined),4.3%
13,CCn1c(/C=C/c2ccc([N+](=O)[O-])o2)nc2ccccc2c1=O,-10.9%
14,O=C(NC1CCCC1)C(c1ccccn1)N(C(=O)c1csnn1)C1CCCC1 (centres undefined),-2.6%
15,CSCCC(NS(=O)(=O)c1ccc2c(c1)oc(=O)n2C)C(=O)NC1CCCc2ccccc21 (centres undefined),-8.6%
16,N#CCCn1ncc2ccccc21,44.2% (active)
17,O=C(Nc1cc2ccccc2oc1=O)C1CCCCC1,-7.9%
18,CC(=O)NC1=NN(C(C)=O)C(C)(c2ccc(Cl)s2)S1 (centres undefined),5.6%
19,O=C(/C=C/c1cccs1)c1cc(Cl)ccc1OC(=O)N1CCOCC1,2.4%
20,N/C(=N\OC(=O)c1cc(-c2ccccc2)nc2ccccc12)c1ccncc1,-7.1%
21,CC(=O)N/C(=C/c1ccc(Cl)cc1)C(=O)NCCc1c[nH]c2ccccc12,-3%
22,C/C(=N\NC(=O)c1ccc(C)cc1)C1C(=O)c2ccccc2C1=O,-6.7%
23,COC(=O)C(C)Oc1ccc2c(-c3cccc([N+](=O)[O-])c3)cc(=O)oc2c1 (centres undefined),0.1%
24,COc1cccc(N(CC(=O)NCCSc2ccccn2)S(C)(=O)=O)c1,-4.5%

row,Compound,activation
1,CCn1c(C)nc2c1C(=O)c1ccccc1C2=O,-0.9%
2,CCOC(=O)C(=CNc1cccc(C)n1)C(=O)OCC,6.8%
3,CC(C)C(=O)Nc1ccc2c(c1)oc1ccccc12,-1.6%
4,CC(=O)c1cc2c(cc1NC(=O)CN1CCCCCC1)OCO2,-5.9%
5,CC1=CC(C)(C)NC(=S)N1c1ccccc1,-7.5%
6,Cn1c(CO)cnc1SCc1ccccc1,5.8%
7,CCCCNC(=O)c1onc(CSc2cccc(OC)c2)c1C(=O)O,4.5%
8,CCOC(=O)C1CSC(CC(=O)Nc2ccc(OCC)cc2)C(=O)N1 (centres undefined),4.7%
9,O=C(NC1CC1)c1ccc2c(c1)NC(=O)c1ccccc1S2,3.4%
10,COc1ccc(N2CCN(C(=O)CNC(=O)c3ccc(C(C)(C)C)cc3)CC2)cc1,-8.3%
11,CCCCCc1ccc(-c2ccc(C(=O)O)cc2)nc1,-8.9%
12,Cc1c(Nc2cc(N3CCCC(C)C3)c3nonc3c2[N+](=O)[O-])c(=O)n(-c2ccccc2)n1C (centres undefined),3.1%
13,CCn1nccc1C(=O)Nc1ccc(S(=O)(=O)NC23CC4CC(CC(C4)C2)C3)cc1,4.2%
14,FC(F)(F)c1cc(C(F)(F)F)c2ccc(N3CCN(c4ccccc4)CC3)nc2n1,2.8%
15,Cc1cc(-c2cccs2)nc(-n2cccc2)n1,3.4%
16,Cc1noc(NS(=O)(=O)c2ccc(N/C=C/C(=O)c3ccccc3)cc2)c1C,1.5%
17,COc1ccccc1C(=O)N1CC2(C)CC1CC(C)(C)C2 (centres undefined),-6%
18,CCOc1ccccc1C(=O)NC1CC2CCCC(C1)N2Cc1ccccc1 (centres undefined),-12.3%
19,C=CCn1c(Oc2ccc(C(=O)OC)cc2)nc2c1c(=O)n(C)c(=O)n2C,-3.9%
20,NC(=O)C1(N2CCCCC2)CCN(C2CC(=O)N(Cc3ccc(N4CCCC4=O)cc3)C2=O)CC1 (centres undefined),-5.5%
21,Cc1cccc(C)c1OC(=O)CSc1nnc(-c2ccccc2)o1,1.3%
22,CCOC1CS(=O)(=O)CC1OCC (centres undefined),6.4%
